Source: the supplement of paper PMC10515830
Where a name gives a salt, the structure may show the parent alone.

Columns and labels:
Conditions in all cases: 10 µM; exposure time 6 h
[1] = tested on: Danio rerio larvae (5 dpf); test: difference in excitability vs DMSO (percentage points); higher = more excitable than DMSO
Outline: (§1)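 Library compounds were tested at 10 µM final in 100 µL egg water on wild-type 5 dpf zebrafish larvae in 96-well plates for 6 h, with 48 larvae per compound. After 3 h, plates at 28.5 ℃ were imaged every 6 s during a 3-h run of moving lines and 100 ms, 400Hz tones. Behaviours were quantified by Z-LaP Tracker and reported as the compound mean less the vehicle control mean, in percentage points.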

[2] = tested on: Danio rerio larvae (5 dpf); test: difference in startle response vs DMSO (percentage points); higher = stronger startle than DMSO
Outline: as §1

[3] = tested on: Danio rerio larvae (5 dpf); test: difference in activity during first hour vs DMSO (percentage points); higher = more activity than DMSO
Outline: as §1

[4] = tested on: Danio rerio larvae (5 dpf); test: difference in habituation to acoustic stimuli vs DMSO (percentage points); higher = more habituation than DMSO
Outline: as §1

[5] = tested on: Danio rerio larvae (5 dpf); test: difference in combined optomotor response to red, green and blue moving lines vs DMSO (percentage points); higher = stronger optomotor response than DMSO
Outline: as §1

C[N+]1(C)[C@@H]2C[C@@H](OC(=O)C(O)(c3cccs3)c3cccs3)C[C@H]1[C@@H]1O[C@@H]12 [Tiotropium (bromide)]
difference in excitability [1]: -0.664
difference in startle response [2]: -4.87
difference in activity during first hour [3]: -7.11
difference in habituation to acoustic stimuli [4]: -4.6
difference [5]: -6.76

NC(=O)c1ncn([C@@H]2O[C@H](CO)[C@@H](O)[C@H]2O)n1 [Ribavirin]
difference in excitability [1]: 3.64
difference in startle response [2]: -0.473
difference in activity during first hour [3]: 21.8
difference in habituation to acoustic stimuli [4]: -4.01
difference [5]: 5.68

CO/N=C1\CN(c2nc3c(cc2F)c(=O)c(C(=O)O)cn3C2CC2)CC1CN (stereo not given) [Gemifloxacin (mesylate)]
difference in excitability [1]: 7.63
difference in startle response [2]: 9.12
difference in activity during first hour [3]: 11
difference in habituation to acoustic stimuli [4]: -1.77
difference [5]: 2.04

CN(C)CCc1c[nH]c2ccc(Cn3cncn3)cc12 [Rizatriptan (benzoate salt)]
difference in excitability [1]: 9.6
difference in startle response [2]: -1.93
difference in activity during first hour [3]: 6.28
difference in habituation to acoustic stimuli [4]: 2.81
difference [5]: 7.91

Cc1cc(NS(=O)(=O)c2ccc(N)cc2)no1 [Sulfamethoxazole]
difference in excitability [1]: 0.0564
difference in startle response [2]: 4.25
difference in activity during first hour [3]: 9.59
difference in habituation to acoustic stimuli [4]: 3.04
difference [5]: 8.31

Cc1cc(C2CCCCC2)n(O)c(=O)c1 [Ciclopirox]
difference in excitability [1]: 3.8
difference in startle response [2]: -2.37
difference in activity during first hour [3]: 8.43
difference in habituation to acoustic stimuli [4]: 5.39
difference [5]: 8.2

Cc1c(OCC(F)(F)F)ccnc1C[S@@+]([O-])c1nc2ccccc2[nH]1 [(R)-Lansoprazole]
difference in excitability [1]: 7.16
difference in startle response [2]: 4.39
difference in activity during first hour [3]: 7.03
difference in habituation to acoustic stimuli [4]: -1.38
difference [5]: 1.12

CC(C)OC(=O)C(C)(C)Oc1ccc(C(=O)c2ccc(Cl)cc2)cc1 [Fenofibrate]
difference in excitability [1]: 13.8
difference in startle response [2]: -6.52
difference in activity during first hour [3]: 45.6
difference in habituation to acoustic stimuli [4]: -9.59
difference [5]: -15.8

Clc1ccc(CCC(Cn2ccnc2)Sc2c(Cl)cccc2Cl)cc1 (stereo not given) [Butoconazole (nitrate)]
difference in excitability [1]: 9.05
difference in startle response [2]: -10.1
difference in activity during first hour [3]: -20.7
difference in habituation to acoustic stimuli [4]: -10.8
difference [5]: -16.7

CC(=O)NC[C@H]1CN(c2ccc(N3CCOCC3)c(F)c2)C(=O)O1 [Linezolid]
difference in excitability [1]: -5.19
difference in startle response [2]: 5.59
difference in activity during first hour [3]: -0.74
difference in habituation to acoustic stimuli [4]: 3.24
difference [5]: 0.137

CC[C@]1(O)C[C@@H]2CN(CCc3c([nH]c4ccccc34)[C@@](C(=O)OC)(c3cc4c(cc3OC)N(C)[C@H]3[C@@](O)(C(=O)OC)[C@H](OC(C)=O)[C@]5(CC)C=CCN6CC[C@]43[C@@H]65)C2)C1 [Vinblastine (sulfate)]
difference in excitability [1]: 11.1
difference in startle response [2]: -3.06
difference in activity during first hour [3]: -6.36
difference in habituation to acoustic stimuli [4]: -2.13
difference [5]: -3.97

C[C@@H](O)[C@H]1C(=O)N2C(C(=O)O)=C(S[C@@H]3CN[C@H](CNS(N)(=O)=O)C3)[C@H](C)[C@H]12 [Doripenem (hydrate)]
difference in excitability [1]: 0.847
difference in startle response [2]: -3.28
difference in activity during first hour [3]: 18.4
difference in habituation to acoustic stimuli [4]: -1.56
difference [5]: -1.12

C/C(=C\c1csc(C)n1)[C@@H]1C[C@@H]2O[C@]2(C)CCC[C@H](C)[C@H](O)[C@@H](C)C(=O)C(C)(C)[C@@H](O)CC(=O)N1 [Ixabepilone]
difference in excitability [1]: 0.28
difference in startle response [2]: -3.45
difference in activity during first hour [3]: 16.6
difference in habituation to acoustic stimuli [4]: 5.42
difference [5]: -1.72

CCCCC[C@H](O)/C=C/[C@H]1[C@H](O)CC(=O)[C@@H]1CCCCCCC(=O)O [Prostaglandin E1]
difference in excitability [1]: 15.5
difference in startle response [2]: -3.01
difference in activity during first hour [3]: -8.7
difference in habituation to acoustic stimuli [4]: -1.03
difference [5]: 0.226

CC1(C)CCC(CN2CCN(c3ccc(C(=O)NS(=O)(=O)c4ccc(NCC5CCOCC5)c([N+](=O)[O-])c4)c(Oc4cnc5[nH]ccc5c4)c3)CC2)=C(c2ccc(Cl)cc2)C1
difference in excitability [1]: 0.697
difference in startle response [2]: -11.3
difference in activity during first hour [3]: 10.4
difference in habituation to acoustic stimuli [4]: 2.22
difference [5]: 3.34

C=C1CC[C@H](O)C/C1=C/C=C1\CCC[C@]2(C)[C@@H]([C@H](C)CCCC(C)(C)O)CC[C@@H]12 [25-hydroxy Vitamin D3]
difference in excitability [1]: 4.23
difference in startle response [2]: -8.24
difference in activity during first hour [3]: 8.17
difference in habituation to acoustic stimuli [4]: -5.95
difference [5]: -5

Clc1ccc(C(c2ccccc2Cl)C(Cl)Cl)cc1 (stereo not given) [Mitotane]
difference in excitability [1]: 5.19
difference in startle response [2]: -9.33
difference in activity during first hour [3]: 60.8
difference in habituation to acoustic stimuli [4]: -11.8
difference [5]: -15.4

S=c1nc[nH]c2nc[nH]c12 [6-Mercaptopurine (hydrate)]
difference in excitability [1]: 6.66
difference in startle response [2]: 2.46
difference in activity during first hour [3]: -5.06
difference in habituation to acoustic stimuli [4]: -0.245
difference [5]: 1.98

O=C1CCCC(=O)C1C(=O)c1ccc(C(F)(F)F)cc1[N+](=O)[O-] [Nitisinone]
difference in excitability [1]: -4.15
difference in startle response [2]: -6.23
difference in activity during first hour [3]: 19.7
difference in habituation to acoustic stimuli [4]: -0.151
difference [5]: 0.618

CN1CCC(=C2c3ccccc3CCn3c(C=O)cnc32)CC1 [Alcaftadine]
difference in excitability [1]: -1.49
difference in startle response [2]: 3.88
difference in activity during first hour [3]: 20.6
difference in habituation to acoustic stimuli [4]: -3
difference [5]: -2.52

CC(C)OC(=O)CCC/C=C\C[C@@H]1[C@@H](/C=C/C(F)(F)COc2ccccc2)[C@H](O)C[C@@H]1O [Tafluprost]
difference in excitability [1]: 10.1
difference in startle response [2]: -0.187
difference in activity during first hour [3]: -16
difference in habituation to acoustic stimuli [4]: 12.5
difference [5]: -4.17

CO[C@H]1O[C@@H]2O[C@@]3(C)CC[C@H]4[C@H](C)CC[C@@H]([C@H]1C)[C@@]24OO3 [Artemether]
difference in excitability [1]: 17.2
difference in startle response [2]: 3.03
difference in activity during first hour [3]: -1.53
difference in habituation to acoustic stimuli [4]: 3.23
difference [5]: 7.61

Cn1c(=O)cc(N2CCC[C@@H](N)C2)n(Cc2ccccc2C#N)c1=O [Alogliptin (benzoate salt)]
difference in excitability [1]: 9.09
difference in startle response [2]: 5.66
difference in activity during first hour [3]: 10.7
difference in habituation to acoustic stimuli [4]: -0.862
difference [5]: 0.5

C=C1[C@H](CO)[C@@H](O)C[C@@H]1n1cnc2c(=O)[nH]c(N)nc21 [Entecavir (hydrate)]
difference in excitability [1]: -1.86
difference in startle response [2]: 2.04
difference in activity during first hour [3]: -1.96
difference in habituation to acoustic stimuli [4]: 5.32
difference [5]: 0.96
